# High-throughput results: PubChem BioAssay, several laboratories
# Only some compounds are listed: those with a hit (about 4.6% of all), similar ones and a draw of the others.
# TIM10 inh – growth inhibitors of isogenic TIM10 control yeast, primary screen, counter-screen for tim10-1 yeast inhibitor project, luminescence, uHTS | inhibition, % at 10 µM | AID 463195, 2010 | S. cerevisiae TIM10 strain growth, BacTiter-Glo luminescence, 24 h | 1.4% of 330,000 active;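 active means inhibition of 40% or more at the single tested concentration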;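 further: wild-type TIM10 isogenic control strain grown at permissive 25 °C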
# tim23-1 inh – growth inhibitors of tim23-1 mutant yeast, primary screen, luminescence, uHTS | S. cerevisiae tim23-1 growth, BacTiter-Glo luminescence, 24 h | inhibition, % at 20 µM | 1.3% of 330,000 active;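 active means growth inhibition of the mutant yeast at or above 50%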;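 further: temperature-sensitive mutant grown at 25 °C; plate controls were DMSO-treated mutant yeast for no effect and medium wells lacking yeast for full effect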
# tim10-1 inh – growth inhibitors of tim10-1 mutant yeast, primary screen, luminescence, uHTS; S. cerevisiae tim10-1 ts strain growth, BacTiter-Glo, 24 h; inhibition, % at 20 µM; 2.2% of 330,000 active; AID 463190, 2010;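 active means inhibition of at least 40%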;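 further: mutant grown at 25 °C; 0% = DMSO wells with yeast and 100% = wells holding no yeast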
# SKKanGAS inh – S. pyogenes SKKanGAS growth inhibitors in kanamycin, primary screen, streptokinase expression inhibitor project, SKKanGAS strain, BacTiter-Glo luminescence | inhibition, % at 7.5 µM | 6 h | AID 1662, 2009 | 1.3% of 300,000 active;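 active means mean replicate score, as percent of positive control median, at least 50; inconclusive means mean below 50 but one replicate at or above 50; inactive means mean and every replicate below 50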;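 further: strain carries kanamycin resistance gene driven by streptokinase promoter and grows in 40 µg/ml kanamycin; loss of luminescence reflects streptokinase promoter inhibition or plain growth inhibition; 0% = median of DMSO wells and 100% = positive control at its reference dose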
# V-ATPase pHluor – regulators of yeast V-ATPase proton pumping, primary screen, pHLuorin cytosolic pH fluorescence; 0.37% of 350,000 active; response, % at 10 µM; S. cerevisiae; AID 504577, 2011; in the data active means response mostly above about 7.3%, no sharp cut-off; inactive means mostly below about 5.4%; further: actives read high
# PfHsp90 set2 – growth inhibition of PfHsp90-expressing yeast, primary screen, antimalarial PfHsp90 inhibitor project, S. cerevisiae, BacTiter-Glo luminescence, single point, set 2; inhibition, % at 9.4 µM; 0.32% of 310,000 active; BacTiter-Glo ATP, 48 h; yeast lacking PDR1 and PDR3 efflux regulators;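 active means every replicate shows inhibition above about 80%, whatever the replicate mean, limit read from the data; inconclusive means mean inhibition reaches the set limit but some replicate falls short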;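 further: 0% = DMSO neutral controls and 100% = 20 µM radicicol positive controls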
# tim10-1 confirm – growth inhibitors of tim10-1 mutant yeast, confirmation, single concentration, luminescence, S. cerevisiae. shares compounds with tim10-1 inh. S. cerevisiae tim10-1 ts strain growth, BacTiter-Glo, 24 h. inhibition, % at 20 µM. 56% of 7,400 active;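 active means inhibition of yeast growth at or above a set limit in either of two repeat tests at 20 µM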;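 further: tim10-1 mutant grown at permissive 25 °C to find synthetic lethal compounds; 0% = DMSO yeast wells and 100% = medium wells without yeast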
# tim10 confirm – growth inhibitors of wild-type TIM10 yeast, confirmation, counter-screen for tim10-1 synthetic lethality project, single concentration, luminescence, S. cerevisiae | S. cerevisiae tim10 strain growth, BacTiter-Glo luminescence, 24 h | inhibition, % at 10 µM | 63% of 4,600 active | shares compounds with TIM10 inh;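 active means inhibition of yeast growth at or above a set limit in either of two replicates at 10 µM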;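 further: this counterscreen used the strain with wild-type TIM10; 0% = yeast with DMSO and 100% = medium wells lacking yeast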
# tim23-1 confirm – tim23-1 mutant yeast growth inhibitors, confirmation, luminescence, single concentration. inhibition, % at 20 µM. shares compounds with tim23-1 inh. S. cerevisiae tim23-1 growth, BacTiter-Glo luminescence, 24 h. 83% of 4,400 active;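 active means inhibition above about 39% in either of two replicate wells at 20 µM, limit read from the data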;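 further: temperature-sensitive tim23-1 mutant grown at 25 °C; 0% = DMSO wells with yeast and 100% = medium wells without yeast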
# The depositor's hits bear a star; ? = inconclusive; nt = no result shown.
SMILES,TIM10 inh,tim23-1 inh,tim10-1 inh,SKKanGAS inh,V-ATPase pHluor,PfHsp90 set2,tim10-1 confirm,tim10 confirm,tim23-1 confirm
Cc1nc2c(ccc3nc(NC(=O)Cc4cccc5ccccc45)sc32)s1,39.9,59.7*,55.4*,30.9,-5.9,-2.2,36.8*,nt,64.3*
O=C(NCc1ccccc1CN1CCCC1)c1ccc(S(=O)(=O)Nc2ccccc2)cc1,nt,nt,nt,nt,0.4,nt,nt,nt,nt
CC1CCC(=C(C#N)C(=O)Nc2cccc(Cl)c2)CC1 (stereo not drawn),34.6,59.8*,45.2*,-15.0,0.3,-20.6,42.1*,nt,51.3*
O=C1CC(SC(=Nc2ccccc2)Nc2ccccc2)C(=O)N1c1cccc2ccccc12 (stereo not drawn),20.6,0.4,4.1,3.2,nt,-25.3,nt,nt,nt
N/C(=N\OC(=O)CCC1CCCCC1)c1cccc([N+](=O)[O-])c1,61.6*,53.8*,78.9*,5.6,-5.5,5.2,79.3*,48.5*,77.2*
CCOC(=O)N1CCN(C(=O)CCN2C(=O)/C(=C\c3cccc(OC)c3)SC2=S)CC1,5.4,4.5,-8.2,-2.8,3.7,-10.4,nt,nt,nt
C=CCn1c(=O)/c(=C/c2ccsc2)s/c1=C(\C#N)C(=O)NCCN1CCOCC1,nt,nt,nt,nt,0.0,nt,nt,nt,nt
CN1C(=O)/C(=C\C(=O)c2cccs2)c2ccccc21,84.9*,83.8*,47.2*,-4.2,0.8,1.3,69.8*,81.0*,-86.2
CCOc1ccccc1N1CCN(C(=O)Nc2ccc(Cl)c(Cl)c2)CC1,37.2,58.1*,48.4*,15.4,nt,nt,37.2*,nt,50.5*
Cc1csc(NC(=O)CCC(=O)N(CC(=O)NC2CCCC2)Cc2ccccc2)n1,12.3,6.6,-13.2,-1.9,-0.1,4.0,nt,nt,nt
CN(C)c1ccc(-n2cccc2/C=C/[N+](=O)[O-])cc1,92.0*,89.5*,86.5*,-6.3,-2.0,107.3*,86.1*,94.7*,78.2*
Cc1nc(-c2ccc(Br)cc2)ccc1C(=O)O,1.4,17.2,-3.0,0.1,1.5,5.2,nt,nt,nt
CNC(=O)c1cc2cccc(OC)c2oc1=O,4.3,12.0,14.1,1.3,3.3,4.7,nt,nt,nt
O=C(OCC(=O)N1CCN(c2ccccc2)CC1)c1ccccn1,nt,nt,nt,-0.5,-5.7,10.6,nt,nt,nt
CCOc1ccc(/C=N/NC(=O)Nc2ccccc2)cc1,23.6,13.4,12.4,-0.5,-1.1,nt,nt,nt,nt
Cc1ccc(-n2ncc3c2CCCC3NC(=O)c2csnn2)cc1C (stereo not drawn),26.1,51.8*,58.6*,-2.2,0.9,-4.2,40.7*,nt,43.5*
Oc1ccc2ccccc2c1C=NC1CCCCC1,17.8,54.8*,41.1*,-3.4,3.7,26.0,14.1,nt,53.5*
Cc1nn(-c2ccccc2)c(C)c1NC(=O)COC(=O)c1ccccc1,11.8,14.8,0.4,nt,0.6,-15.2,nt,nt,nt
CCCCSCCCNC(=O)CCCN1C(=O)c2ccccc2Sc2ncccc21,2.9,-3.5,0.8,-3.2,-2.7,-5.7,nt,nt,nt
CNC(=O)c1c(NC(=O)c2ccco2)sc2c1CCCC2,25.7,57.8*,58.4*,?,2.3,1.4,38.5*,nt,48.5*
COc1ccc(CN2C(=O)C(CC(=O)NCC3CCCCC3)CC(C(=O)N(C(C)C)C(C)C)=C2C)cc1 (stereo not drawn),nt,nt,nt,nt,1.1,nt,nt,nt,nt
O=c1ccc2cc3c(-c4ccccc4)coc3cc2o1,45.7*,63.8*,60.5*,8.9,-1.4,-13.2,60.8*,58.0*,65.6*
Cc1ccc(-n2nc3c(c2NC(=O)c2cc4ccccc4o2)CS(=O)(=O)C3)cc1,31.7,50.6*,40.1*,0.2,2.7,-15.8,28.7,nt,47.5*
COc1ccc(-n2cnc3cc(NCc4cccs4)ccc32)cc1,34.1,58.4*,40.2*,30.6,-5.7,14.7,-1.2,nt,40.5*
S=C(NCc1cccs1)Nc1cccc(Cl)c1Cl,40.5*,55.9*,50.3*,6.2,2.7,-19.6,32.3*,5.5,55.7*
SMILES,TIM10 inh,tim23-1 inh,tim10-1 inh,SKKanGAS inh,V-ATPase pHluor,PfHsp90 set2,tim10-1 confirm,tim10 confirm,tim23-1 confirm
Cc1cc(Cl)ccc1OCCNC(=S)NC(=O)c1cccnc1,-9.3,-11.8,1.5,-5.4,-0.8,18.0,nt,nt,nt
COc1cc(/C=C2\COC/C(=C\c3ccc(O)c(OC)c3)C2=O)ccc1O,67.0*,68.6*,71.3*,15.6,-2.5,-4.4,67.7*,61.3*,81.8*
CCCn1nc([N+](=O)[O-])c(C(C#N)c2nc3ccccc3s2)c(Cl)c1=O (stereo not drawn),68.0*,72.3*,72.9*,4.1,1.9,-15.5,62.2*,88.5*,33.5
CN(C)Cc1c(-c2ccc(Cl)cc2)nc2ccc(Cl)cn12,8.3,13.0,9.7,4.0,1.6,27.4,nt,nt,nt
CC1CCCCC1NC(=S)Nc1ccc(SC(F)F)cc1 (stereo not drawn),70.2*,53.0*,65.8*,41.7,-0.4,nt,64.8*,64.2*,38.9
COc1ccccc1C1CC(c2ccccc2)=NN1C(=O)c1ccccc1 (stereo not drawn),39.0,62.2*,41.8*,0.8,1.1,-4.2,45.5*,nt,52.5*
Fc1ccc(Cc2nnc(-c3cccs3)o2)cc1,4.6,3.9,1.6,0.4,-1.9,7.3,nt,nt,nt
NNC(=O)c1[nH]c2ccc(Cl)cc2c1-c1ccccc1,19.4,61.5*,50.7*,4.5,4.2,16.2,52.5*,nt,42.0*
c1ccc(-n2cnc3cc(NCc4cccs4)ccc32)cc1,51.8*,51.2*,45.6*,17.5,1.6,-4.3,33.0*,46.1*,70.2*
CN(CC(=O)Nc1ccc(Cl)cc1)C(=O)CNC(=O)c1ccc(Br)o1,-5.5,11.0,0.1,0.1,13.7,nt,nt,nt,nt
Cc1ccc(NC(=O)COc2ccccc2C=O)cc1Cl,50.7*,68.6*,42.7*,-0.7,3.8,17.5,26.0,50.6*,69.0*
